In all, about 5,500 compounds went through this assay and about 2,000 (36%) were called active. Roughly 18% stayed inconclusive and do not appear here. Cut-off read from the data, not from the text of the source: active = normalized growth mostly below about 0.91 (no sharp cut-off); inconclusive = no clear call, values can overlap the other calls; inactive = mostly above about 0.92. The list shows a part of the results.
Test: chemical genetic growth profiling, strain panel (AID 1159580);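 note: tested at 20 µM; growth read once vehicle control cultures reached saturation at 30 °C; 1 = growth at the plate median or of vehicle wells; lower values mean less growth of the strain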
Details: S. cerevisiae deletion strains, growth OD

Measured: normalized growth

O=C(Cc1cccs1)NC1C(=O)N2C(C(=O)[O-])=C(C[n+]3ccccc3)CSC12 (stereo unspecified)
inactive: locus YAL013W, strain DEP1, active compounds read low 1.01 | locus YAL021C, strain ccr4, active compounds read low 0.966 | locus YAL026C, strain drs2, active compounds read low 0.989 | locus YAL030W, strain snc1, active compounds read low 0.994 | locus YBL061C, strain skt5, active compounds read low 0.995 | locus YBR009C, strain hhf1, active compounds read low 0.981 | locus YBR021W, strain FUR4, active compounds read low 1 | locus YBR023C, strain chs3, active compounds read low 0.993 | locus YBR171W, strain sec66, active compounds read low 0.975 | locus YBR229C, strain ROT2, active compounds read low 0.99 | locus YBR231C, strain swc5, active compounds read low 0.985 | locus YBR279W, strain paf1, active compounds read low 0.996 | locus YCL011C, strain gbp2, active compounds read low 0.997 | locus YCL016C, strain dcc1, active compounds read low 0.991 | locus YCL029C, strain bik1, active compounds read low 1 | locus YCL069W, strain vba3, active compounds read low 0.991 | locus YCR088W, strain abp1, active compounds read low 0.982 | locus YDL005C, strain med2, active compounds read low 0.968 | locus YDL035C, strain GPR1, active compounds read low 0.998 | locus YDL040C, strain nat1, active compounds read low 0.983 | locus YDL074C, strain BRE1, active compounds read low 1.01 | locus YDL101C, strain DUN1, active compounds read low 1.02 | locus YDL134C, strain PPH21, active compounds read low 1 | locus YDL185W, strain tfp1, active compounds read low 0.991 | locus YDL192W, strain arf1, active compounds read low 0.992 | locus YDR001C, strain nth1, active compounds read low 0.996 | locus YDR069C, strain doa4, active compounds read low 0.964 | locus YDR101C, strain arx1, active compounds read low 1.01 | locus YDR137W, strain rgp1, active compounds read low 0.988 | locus YDR159W, strain sac3, active compounds read low 0.962 | locus YDR162C, strain NBP2, active compounds read low 1.01 | locus YDR195W, strain ref2 1.01 | locus YDR297W, strain sur2, active compounds read low 0.989 | locus YDR318W, strain mcm21, active compounds read low 0.998 | locus YDR334W, strain swr1, active compounds read low 0.993 | locus YDR335W, strain msn5, active compounds read low 0.996 | locus YDR388W, active compounds read low 0.99 | locus YDR392W, strain spt3, active compounds read low 0.994 | locus YDR502C, strain sam2, active compounds read low 0.985 | locus YEL003W, strain gim4, active compounds read low 0.969 | locus YEL037C, strain rad23, active compounds read low 1 | locus YEL061C, strain CIN8 (second series), active compounds read low 1 | locus YEL061C, strain CIN8, active compounds read low 1.01 | locus YER015W, strain faa2, active compounds read low 0.983 | locus YER016W, strain bim1, active compounds read low 0.983 | locus YER110C, active compounds read low 0.992 | locus YER111C, strain swi4, active compounds read low 0.96 | locus YER155C, strain BEM2 (second series), active compounds read low 0.987 | locus YER155C, strain BEM2, active compounds read low 1 | locus YER167W, strain BCK2, active compounds read low 0.991 | locus YFR010W, strain ubp6, active compounds read low 0.986 | locus YGL078C, strain dbp3, active compounds read low 0.99 | locus YGL086W, strain mad1, active compounds read low 0.999 | locus YGL167C, strain pmr1, active compounds read low 0.985 | locus YGL173C, strain kem1, active compounds read low 0.982 | locus YGL227W, strain vid30, active compounds read low 0.979 | locus YGL240W, strain doc1, active compounds read low 0.956 | locus YGL248W, strain PDE1, active compounds read low 1.02 | locus YGL253W, strain hxk2, active compounds read low 0.999 | locus YGR135W, strain pre9, active compounds read low 0.978 | locus YGR252W, strain gcn5, active compounds read low 0.941 | locus YHR013C, strain ard1, active compounds read low 0.981 | locus YHR027C, strain rpn1, active compounds read low 0.991 | locus YHR030C, strain SLT2, active compounds read low 1.01 | locus YHR079C, strain IRE1 (second series), active compounds read low 0.996 | locus YHR094C, strain hxt1, active compounds read low 0.998 | locus YHR129C, strain ARP1, active compounds read low 1.01 | locus YHR142W, strain chs7, active compounds read low 0.963 | locus YHR200W, strain rpn10, active compounds read low 0.994 | locus YIL066C, strain RNR3, active compounds read low 1.02 | locus YIL073C, strain SPO22, active compounds read low 1.09 | locus YIL125W, strain kgd1, active compounds read low 0.999 | locus YIR030C, strain dcg1, active compounds read low 1.01 | locus YJL092W, strain hpr5, active compounds read low 0.986 | locus YJL095W, strain BCK1 (second series), active compounds read low 0.961 | locus YJL095W, strain BCK1, active compounds read low 1.03 | locus YJL115W, strain asf1, active compounds read low 0.981 | locus YJL129C, strain trk1, active compounds read low 0.99 | locus YJL134W, strain LCB3, active compounds read low 1 | locus YJL154C, strain vps35, active compounds read low 0.983 | locus YJL164C, strain tpk1, active compounds read low 0.985 | locus YJL166W, strain qcr8, active compounds read low 0.979 | locus YJL168C, strain set2, active compounds read low 0.994 | locus YJL187C, strain SWE1 (second series), active compounds read low 1.01 | locus YJL187C, strain SWE1, active compounds read low 0.978 | locus YJR043C, strain POL32, active compounds read low 1.01
